According to PubChem BioAssay (NCATS):
Records with an inconclusive call do not appear. The source made the active and inactive calls. Calls come from the whole dose curve; as a rule, active = well fitted inhibition curve with a large enough effect; inconclusive = small, poorly fitted or top-dose-only effect; inactive = flat fitted curve, though single readings scatter.

Columns and labels:
CRL-7250 = normal cell line; test: Cytotoxic Profiling of Annotated Libraries Using Quantitative High-Throughput Screening (AID 1296008); conditions: Five cell lines viability, CellTiter-Glo ATP luminescence, 48-72 h; stronger effect = lower value; for max response: % is set by controls: 0 for no effect and ±100 for the full control effect
Summary of the method: (§1)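 Cells exposed to compounds for 48 or 72 hr at 37 degrees Celsius. Viability read as ATP-coupled luminescence with CellTiter-Glo after 10 min at room temperature.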

HEK293 = test: as above; conditions: Five cell lines viability, CellTiter-Glo ATP luminescence, 48-72 h; stronger effect = lower value
Summary of the method: as §1

HaCat [1] = test: as above; conditions: Five cell lines viability, CellTiter-Glo ATP luminescence, 48-72 h; stronger effect = lower value
Summary of the method: as §1

KB-3-1 = test: as above; conditions: Five cell lines viability, CellTiter-Glo ATP luminescence, 48-72 h, stronger effect = lower value
Summary of the method: as §1

NIH3T3 = test: as above; conditions: Five cell lines viability, CellTiter-Glo ATP luminescence, 48-72 h; stronger effect = lower value
Summary of the method: as §1

HACAT [2] = test: qHTS assay to identify novel small-molecules to repurpose for Merkel cell carcinoma treatment (AID 1296009); conditions: MCC and control cell lines, CellTiter-Glo viability, 72 h; at 44.8 µM (top of the series) unless noted
Summary of the method: (§2)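 CellTiter-Glo luminescence after 72 hr compound exposure at 37 degree celsius gave cell viability. Libraries NPC and MIPE were run as 8- and 11-point dose responses; RLUs normalized to DMSO (negative) and no-cell (cytotoxicity) controls.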

HEK293T = test: as above; conditions: MCC and control cell lines, CellTiter-Glo viability, 72 h; at 44.8 µM (top of the series) unless noted
Summary of the method: as §2

JCK = test: qHTS profiling for inhibitors of Plasmodium falciparum proliferation (AID 504749);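 note: 0% = DMSO vehicle and full inhibition = artemisinin control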; conditions: P. falciparum in erythrocytes, SYBR Green DNA, 72 h; series mostly up to 28.7 µM
Summary of the method: (§3)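 SYBR Green fluorescence (ex 485 nm, em 535 nm) reports parasite DNA after 72 h compound exposure of infected red cells at 0.3% parasitemia, 2.5% hematocrit; signal normalized to 0.29 uM artemisinin and vehicle wells.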

N140 = test: as above; conditions: P. falciparum in erythrocytes, SYBR Green DNA, 72 h; series mostly up to 28.7 µM
Summary of the method: as §3

P93_24 = test: as above; conditions: P. falciparum in erythrocytes, SYBR Green DNA, 72 h; series mostly up to 28.7 µM
Summary of the method: as §3

P94_40 = test: as above; conditions: P. falciparum in erythrocytes, SYBR Green DNA, 72 h; series mostly up to 28.7 µM
Summary of the method: as §3

PAD = test: as above; conditions: P. falciparum in erythrocytes, SYBR Green DNA, 72 h; series mostly up to 28.7 µM
Summary of the method: as §3

PC15 = test: as above; conditions: P. falciparum in erythrocytes, SYBR Green DNA, 72 h; series mostly up to 28.7 µM
Summary of the method: as §3

PC26 = test: as above; conditions: P. falciparum in erythrocytes, SYBR Green DNA, 72 h; series mostly up to 28.7 µM
Summary of the method: as §3

PC49 = test: as above; conditions: P. falciparum in erythrocytes, SYBR Green DNA, 72 h; series mostly up to 28.7 µM
Summary of the method: as §3

SC27B = test: as above; conditions: P. falciparum in erythrocytes, SYBR Green DNA, 72 h; series mostly up to 28.7 µM
Summary of the method: as §3

TAB109 = test: as above; conditions: P. falciparum in erythrocytes, SYBR Green DNA, 72 h; series mostly up to 28.7 µM
Summary of the method: as §3

TAB113 = test: as above; conditions: P. falciparum in erythrocytes, SYBR Green DNA, 72 h; series mostly up to 28.7 µM
Summary of the method: as §3

TAB165 = test: as above; conditions: P. falciparum in erythrocytes, SYBR Green DNA, 72 h; series mostly up to 28.7 µM
Summary of the method: as §3

W2 = test: as above; conditions: P. falciparum in erythrocytes, SYBR Green DNA, 72 h; series mostly up to 28.7 µM
Summary of the method: as §3
Note: nearly all actives have a fitted effect of over 60% in size.

O=c1[nH]c(=O)n([C@H]2C[C@H](O)[C@@H](CO)O2)cc1I
inactive: outcome (CRL-7250) | max response (HEK293) -0.666% | outcome (HaCat [1]) | max response (KB-3-1) 5.94% | outcome (NIH3T3) | outcome (HACAT [2])

CCCCCOC(=O)Nc1nc(=O)n([C@@H]2O[C@H](C)[C@@H](O)[C@H]2O)cc1F
inactive: outcome (CRL-7250) | outcome (HEK293) | outcome (HaCat [1]) | max response (KB-3-1) -8.69% | max response (NIH3T3) 3.66% | outcome (HACAT [2]) | outcome (HEK293T)

COCC(=O)Nc1c(I)c(C(=O)NCC(O)CO)c(I)c(C(=O)N(C)CC(O)CO)c1I (configuration not stated)
inactive: max response (CRL-7250) -2.09% | max response (HEK293) -5.16% | outcome (HaCat [1]) | max response (KB-3-1) 11.7% | max response (NIH3T3) 1.05% | outcome (HACAT [2])

CN[C@@H]1[C@@H](O)[C@@H](O[C@@H]2[C@H](O)[C@H](O[C@H]3OC(CN)=CC[C@H]3N)[C@@H](N)C[C@H]2N)OCC1(C)O (some centres not stated)
inactive: max response (CRL-7250) 2.42% | max response (HEK293) 4.89% | max response (HaCat [1]) 1.23% | max response (KB-3-1) 25.6% | max response (NIH3T3) 2.74%

Cc1ccc2c(c1)c1c3n2CCNC3CCC1 (configuration not stated)
inactive: max response (CRL-7250) -2.33% | max response (HEK293) -1.48% | outcome (HaCat [1]) | max response (KB-3-1) -0.231% | max response (NIH3T3) -0.828% | outcome (HACAT [2])

COc1ccccc1OCC(O)CO (configuration not stated)
inactive: outcome (CRL-7250) | max response (HEK293) -2.29% | outcome (HaCat [1]) | max response (KB-3-1) 4.34% | outcome (NIH3T3) | outcome (HACAT [2])

CC(=O)N(CC(O)CN(C(C)=O)c1c(I)c(C(=O)NCC(O)CO)c(I)c(C(=O)NCC(O)CO)c1I)c1c(I)c(C(=O)NCC(O)CO)c(I)c(C(=O)NCC(O)CO)c1I (configuration not stated)
inactive: max response (CRL-7250) -0.159% | max response (HEK293) -0.57% | max response (HaCat [1]) -14.3% | max response (KB-3-1) 0.0705% | outcome (NIH3T3)

C[n+]1ccccc1/C=N/O
inactive: max response (CRL-7250) -2.33% | max response (HEK293) -5.72% | outcome (HaCat [1]) | max response (KB-3-1) -1.46% | outcome (NIH3T3) | outcome (HACAT [2])

C[N+](C)(C)CC(O)CC(=O)[O-] (configuration not stated)
inactive: max response (CRL-7250) -9.06% | max response (HEK293) -5.18% | max response (HaCat [1]) 4.86% | max response (KB-3-1) -5.76% | outcome (NIH3T3)

CC(=O)N[C@@H](CC(C)C)C(=O)O
inactive: max response (CRL-7250) -9.67% | max response (HEK293) -5.66% | outcome (HaCat [1]) | max response (KB-3-1) -12.6% | max response (NIH3T3) -1.86% | outcome (HACAT [2])

C[N+]1(C)CCCC(OC(=O)C(O)(c2ccccc2)c2ccccc2)C1 (configuration not stated)
inactive: max response (CRL-7250) 2.14% | max response (HEK293) -3.74% | outcome (HaCat [1]) | max response (KB-3-1) -3.88% | max response (NIH3T3) 4.37% | outcome (HACAT [2])

NC(=O)N[C@@H](CCC(=O)O)C(=O)O
inactive: outcome (CRL-7250) | max response (HEK293) -4.43% | outcome (HaCat [1]) | max response (KB-3-1) -19.7% | outcome (NIH3T3) | outcome (HACAT [2])

COc1ccc(NS(=O)(=O)c2ccc(N)cc2)nn1
inactive: Potency (JCK) | Potency (N140) | Potency (P93_24) | Potency (P94_40) | Potency (PAD) | Potency (PC15) | Potency (PC26) | Potency (PC49) | Potency (SC27B) | Potency (TAB109) | Potency (TAB113) | Potency (TAB165) | Potency (W2) | max response (CRL-7250) 3.69% | outcome (HEK293) | outcome (HaCat [1]) | max response (KB-3-1) 14.2% | max response (NIH3T3) -9.1% | outcome (HACAT [2]) | outcome (HEK293T)

CCCNC(C)C(=O)Nc1c(C)csc1C(=O)OC (configuration not stated)
inactive: outcome (CRL-7250) | max response (HEK293) -4.55% | outcome (HaCat [1]) | max response (KB-3-1) -16.9% | outcome (NIH3T3) | outcome (HACAT [2])

OC(CCN1CCCC1)(c1ccccc1)C1CCCCC1 (configuration not stated)
inactive: max response (CRL-7250) -24% | max response (HEK293) -13.4% | max response (HaCat [1]) 3.13% | max response (KB-3-1) -9.13% | outcome (NIH3T3)

CCOC(=O)OC(C)OC(=O)[C@@H]1N2C(=O)[C@@H](NC(=O)[C@H](N)c3ccccc3)[C@H]2SC1(C)C (some centres not stated)
inactive: max response (CRL-7250) -4.78% | max response (HEK293) -9.36% | outcome (HaCat [1]) | max response (KB-3-1) -3.71% | outcome (NIH3T3) | outcome (HACAT [2])

CO[C@@]1(NC(=O)C(C(=O)O)c2ccc(O)cc2)C(=O)N2C(C(=O)O)=C(CSc3nnnn3C)CO[C@@H]21 (some centres not stated)
inactive: max response (CRL-7250) -2.58% | max response (HEK293) 1.05% | outcome (HaCat [1]) | max response (KB-3-1) 4.1% | max response (NIH3T3) -2.47% | outcome (HACAT [2])

CC(C)NC[C@@H](O)COc1ccc(CC(N)=O)cc1
inactive: max response (CRL-7250) -2.68% | outcome (HEK293) | outcome (HaCat [1]) | max response (KB-3-1) 3.62% | max response (NIH3T3) -2.96% | outcome (HACAT [2]) | outcome (HEK293T)

CC[C@H](C)[C@H](N)C(=O)O
inactive: max response (CRL-7250) -1.3% | max response (HEK293) -2.12% | outcome (HaCat [1]) | max response (KB-3-1) -15.9% | max response (NIH3T3) -5.18% | outcome (HACAT [2])

CC(=O)N[C@H]1[C@H]([C@H](O)[C@H](O)CO)OC(C(=O)O)=C[C@@H]1N=C(N)N
inactive: max response (CRL-7250) -5.6% | max response (HEK293) 1.78% | outcome (HaCat [1]) | max response (KB-3-1) 6.48% | outcome (NIH3T3) | outcome (HACAT [2])
